{"source": "PubChem BioAssay (Tox21)", "note": "Results filed as inconclusive are left out. Unmarked numbers belong to inactive results. Activity calls are given as the source filed them. The call rests on the fitted dose curve; in most records, active means well fitted cell-killing curve with a large enough effect in the repeat runs; inconclusive means weak or mixed curves, or effect the other way; inactive means no such curve, though single readings can be large or run the other way. On the % scale 0 is the no-effect control and ±100 the full control effect; potency means the concentration at half of the fitted maximal effect.", "data": [{"experiment": "qHTS assay to identify small molecule antagonists of the progesterone receptor (PR) signaling pathway - cell viability counter screen (AID 1346798); further: nearly all actives have a fitted effect of over 50% in size", "settings": "PR-UAS-bla HEK293T viability, CellTiter-Glo luminescence, 16 h; series mostly up to 92.4 µM; activity change, negative = cytotoxicity: at the top concentration", "source_text": "National Center for Advancing Translational Sciences [NCATS]\nNIH Chemical Genomics Center [NCGC]\nU.S. Environmental Protection Agency [EPA]\nNational Institutes of Environmental Health Sciences [NIEHS]\nNational Toxicology Program [NTP]\nU.S. Food and Drug Administration [FDA]\nProgesterone receptor (PR), a nuclear hormone receptor, plays an important role in development, metabolic homeostasis and reproduction. It is activated by the steroid hormone progesterone. Endocrine disrupting chemicals (EDCs) and their interactions with steroid hormone receptors like PR causes disruption of normal endocrine function. To identify the compounds that inhibit PR signaling, a PR-UAS-bla GripTite cell line i.e. PR-UAS-bla HEK293T (Invitrogen, Carlsbad, CA, USA) containing a beta-lactamase reporter gene under the control of an UAS response element was used to screen Tox21 10K compound library. The cytotoxicity of the Tox21 compound library against the PR-bla cell line was tested in parallel by measuring the cell viability using CellTiter-Glo assay in the same wells.\nTox21 Assay Protocol Summary:\nPR-UAS-bla HEK293T cells were dispensed at 3,000 cells/4 uL of assay medium containing 2% charcoal stripped FBS per well into black wall/clear-bottom 1536-well plates using a Multidrop Combi (ThermoFisher Scientific, Waltham, MA) dispenser. After the assay plates were incubated at a 37C and 5% CO2 for 4 hr, 23 nL of compounds dissolved in DMSO, positive controls or DMSO only was transferred to the assay plate by a Pintool station (Kalypsys, San Diego, CA), followed by addition of 1 uL of R5020 in assay medium using a Flying Reagent Dispenser (FRD, Aurora Discovery, San Diego, CA). The plates were incubated at 37C and 5% CO2 for 16 hr. Then 1 uL of LiveBLAzer B/G FRET substrate was added using a Flying Reagent Dispenser, the plates were incubated at room temperature for 2 hours, and fluorescence intensity was measured by an Envision plate reader (PerkinElmer, Shelton, CT). For cell viability readout that measures cytotoxicity, 4 uL/well of CellTiter-Glo reagent was added into the assay plates using a FRD. After 30 min incubation at room temperature, the luminescence intensity in the plates was measured using a ViewLux (PerkinElmer) plate reader.", "values": [{"smiles": "O=CNNC=O", "activity change, negative = cytotoxicity": "6.96%"}, {"smiles": "COc1ccc(C)cc1", "activity change, negative = cytotoxicity": "-13.1%"}, {"smiles": "CCCOC(=O)c1c(Cl)c(Cl)c(Cl)c(Cl)c1C(=O)OCCC", "activity change, negative = cytotoxicity": "3.77%"}, {"smiles": "CCCCCCCCCCCCCOC(=O)CCSCCC(=O)OCCCCCCCCCCCCC", "activity change, negative = cytotoxicity": "-8.45% [at 18.9 µM]"}, {"smiles": "CCOC(=O)c1ccc(NC(=O)CN2CCCCC2)cc1", "activity change, negative = cytotoxicity": "-19.6% [at 42.5 µM]"}, {"smiles": "CCN(CC)CC(=O)Nc1c(C)cccc1C(=O)OC", "activity change, negative = cytotoxicity": "1.63% [at 42.5 µM]"}, {"smiles": "CC(=O)OCC(C)C", "activity change, negative = cytotoxicity": "15.9%"}, {"smiles": "Nc1ccc(F)cc1", "activity change, negative = cytotoxicity": "5.23%"}, {"smiles": "O=C(c1ccccc1)c1ccc(O)cc1", "activity change, negative = cytotoxicity": "39.6%"}, {"smiles": "O=[N+]([O-])c1ccc2ncccc2c1", "activity change, negative = cytotoxicity": "3.4%"}, {"smiles": "Nc1c(Cl)cc(Cl)cc1[N+](=O)[O-]", "activity change, negative = cytotoxicity": "0.996%"}, {"smiles": "CCOC(=O)c1c(N)sc2c1CCN(Cc1ccccc1)C2", "activity change, negative = cytotoxicity": "-3.46% [at 42.5 µM]"}, {"smiles": "O=C(NC(Cc1cc(=O)[nH]c2ccccc12)C(=O)O)c1ccc(Cl)cc1", "note": "(stereo not given)", "activity change, negative = cytotoxicity": "25.5% [at 42.5 µM]"}, {"smiles": "CC1CCc2nccnc21", "note": "(stereo not given)", "activity change, negative = cytotoxicity": "1.5%"}, {"smiles": "Cc1c(C2(c3cc(Br)c(O)c(Br)c3C)OS(=O)(=O)c3ccccc32)cc(Br)c(O)c1Br", "Potency": "18.8 µM (active)"}, {"smiles": "CCSC(=O)N(CC)CC", "activity change, negative = cytotoxicity": "4.84%"}, {"smiles": "CC(C)C(O)C(C)(C)CO", "note": "(stereo not given)", "activity change, negative = cytotoxicity": "-20.7%"}, {"smiles": "Cc1ccc2c(c1[N+](=O)[O-])C(=O)c1ccccc1C2=O", "activity change, negative = cytotoxicity": "-18.3% [at 42.5 µM]"}, {"smiles": "CC(C)OC(=O)c1ccccc1C(=O)OC(C)C", "Potency": "61.1 µM (active)"}, {"smiles": "CCC(C)(C)C(=O)O", "activity change, negative = cytotoxicity": "0.753%"}, {"smiles": "FC(F)(F)C(F)(F)C(F)(F)C(F)(F)CCI", "activity change, negative = cytotoxicity": "2.23% [at 42.5 µM]"}, {"smiles": "COc1ccc(C(=O)NCc2ccc(OCCN(C)C)cc2)cc1OC", "activity change, negative = cytotoxicity": "-1.16% [at 42.5 µM]"}, {"smiles": "CC(C)C1CCC(C(=O)N[C@H](Cc2ccccc2)C(=O)O)CC1", "note": "(stereo not given in full)", "activity change, negative = cytotoxicity": "0.871% [at 42.5 µM]"}, {"smiles": "O=C1CC[C@@H](C(=O)O)N1", "activity change, negative = cytotoxicity": "0.258% [at 42.5 µM]"}, {"smiles": "CCCCOC(=O)CCCCC(=O)OCCCC", "activity change, negative = cytotoxicity": "8.65%"}, {"smiles": "Oc1ccc2c(c1)Cc1ccccc1-2", "activity change, negative = cytotoxicity": "32.8%"}, {"smiles": "CC/C=C\\C/C=C\\C/C=C\\CCCCCCCC(=O)OCC", "activity change, negative = cytotoxicity": "17.1%"}, {"smiles": "C=CC(=O)NC(C)C", "activity change, negative = cytotoxicity": "-4.17%"}, {"smiles": "CC(C)(C)S", "activity change, negative = cytotoxicity": "-16.1%"}, {"smiles": "CS(=O)(=O)c1ccc([C@@H](C[C@H]2CCC(=O)C2)C(=O)Nc2cnccn2)cc1Cl", "activity change, negative = cytotoxicity": "-8.76%"}, {"smiles": "C=CC(=O)O", "activity change, negative = cytotoxicity": "10.1% [at 42.5 µM]"}, {"smiles": "CC(C)Cc1ccc(CC(=O)O)cc1", "Potency": "29.8 µM (active)"}, {"smiles": "CCCCCCC(O)CCOC(C)=O", "note": "(stereo not given)", "activity change, negative = cytotoxicity": "3.69% [at 238 µM]"}, {"smiles": "CC(=O)OC(C)C[N+](C)(C)C", "note": "(stereo not given)", "activity change, negative = cytotoxicity": "-1.61% [at 42.5 µM]"}, {"smiles": "CCCCCCCCCCCCCCCCCC(=O)OCC(CC)CCCC", "note": "(stereo not given)", "activity change, negative = cytotoxicity": "6.36%"}, {"smiles": "CC1CCC(C(C)CS)CC1S", "note": "(stereo not given)", "activity change, negative = cytotoxicity": "3.88%"}, {"smiles": "CCC(CO)(CO)CO", "activity change, negative = cytotoxicity": "4.26%"}, {"smiles": "COc1ccc(-c2cc(=S)ss2)cc1", "Potency": "15 µM (active)"}, {"smiles": "C[C@@H]1C[C@H]2[C@@H]3CCC4=CC(=O)C=C[C@]4(C)[C@@]3(F)[C@@H](O)C[C@]2(C)[C@@]1(O)C(=O)COP(=O)(O)O", "activity change, negative = cytotoxicity": "16.2%"}, {"smiles": "Cc1ccc2c(c1)CCCN2", "activity change, negative = cytotoxicity": "3.99%"}]}]}
